Screen size: about 6,200 compounds; about 2,900 (47%) were called active. Cut-off read from the data, not from the text of the source: active = inhibition above about 50%; inactive = the rest. So high a share suggests a set chosen from earlier hits. The list shows a part of the results.

The nature of this experiment: Mycobacterium tuberculosis growth inhibition, primary screen (AID 1259343). Particulars: inhibition: at 10 µM, hits give high values; outcome: 10 uM.
Usually inhibition stands for the change of the read-out against control, counted positive when it falls. On to `O=c1c2ccccc2[nH]c(=S)n1C1CCCC1`, for which the inhibition is 90.2% (active).
To `Cc1ccc(Cn2ncc3c(N4CCC(C)CC4)ncnc32)cc1` belongs 25.7% (inactive); to `Cc1ccc(CNS(=O)(=O)Cc2ccc(F)cc2)cc1F`, 29.8% (inactive); to `COc1ccc(NC(=O)c2sc(=O)n(Cc3ccc(C)cc3)c2C)cc1`, 79.5% (active).
In the case of `CCCc1cnc(Nc2nc(C(N)Cc3ccc(C(F)(F)F)cc3)cs2)nc1` (centres undefined) it was 50.7% (active); in that of `O=C(CN1C(=O)CC2(CCCC2)C1=O)c1ccc(Cl)s1`, -28.2% (inactive).
In the case of `O=C(CCl)N1CCC(Cc2ccccc2)CC1` it was -0.35% (inactive); in that of `O=C1CC(C(=O)NCc2ccccc2Cl)c2ccc(F)cc2N1` (centres undefined), 87.3% (active); in that of `CC(=O)N=c1c(Nc2ccc(Cl)cc2)nc(=O)[nH]n1C`, 85.5% (active).
Take `Cc1cc(C)cc(NC(=O)CSc2nccn(-c3cccc(F)c3)c2=O)c1`: the inhibition was 66.8% (active).
In the case of `CC[N+](CC)=c1ccc2nc3c(cc(N)c4ccccc43)oc-2c1` it was 102% (active); in that of `Oc1cccc2ccc(/C=C/c3ccccc3OC(F)F)nc12`, 100% (active).
To `CCc1cc(=O)[nH]c(-n2nc(C)cc2NC(=O)c2ccc3ccccc3c2)n1` belongs 101% (active); to `O=C(c1ccc(-c2ccccc2)cc1)C1CCCN(C(=O)c2ccsc2)C1` (centres undefined), 74.6% (active).
As for `Cc1noc(C)c1CN1CCN2C=C(C(=O)Nc3ccc(-n4cccc4)cc3)OC2=NC1=O`, the inhibition is 30.7% (inactive).
Take `OC(CN1CCc2ccccc2C1)Cn1c2c(c3ccccc31)CCCC2` (centres undefined): the inhibition is 66.7% (active).
To `O=[N+]([O-])c1cnc(Nc2ccc(O)cc2)c([N+](=O)[O-])c1` belongs “inactive”; to `O=C1CCc2c(OCc3ncc(-c4cccc(Cl)c4)o3)cccc21`, 39.9% (inactive).
To `Cc1oc2cc(OC(C)C)ccc2c(=O)c1Oc1ccccc1` belongs 8.96% (inactive).
Regarding `Oc1c(Br)cc(C=NNc2ccccn2)cc1Br`, the inhibition was 97.7% (active).
To `COC(=O)c1ccc(CSc2ncnc3c2nnn3Cc2ccccc2)o1` belongs 26.9% (inactive).
To `Cc1ccc(C(C)CCN2CCC(C(=O)Nc3ccc(-n4cccn4)cc3)CC2)o1` (centres undefined) belongs 81.8% (active); to `CC(=O)CSc1nc(C)nc2sc3c(c12)CCCC3`, 10% (inactive).
To `O=C(C=Cc1cccs1)NC1CCCCCC1` belongs 61.3% (active); to `CCCCN(CC)C(=O)c1cc2c(=O)n3cccc(C)c3nc2s1`, 35.8% (inactive).
In the case of `Cc1nc(N)sc1N=Nc1cc(C(F)(F)F)ccc1Cl`, the inhibition was 18.3% (inactive).
To `COc1ccc(C(C)NCC(O)COc2ccc(Cl)cc2Cl)cc1F` (centres undefined) belongs 41.6% (inactive); to `CCCC1CCCC(=C\c2ccc(OC)cc2)/C1=N\OC(=O)NCC` (centres undefined), 57% (active); to `COc1ccc(CC2CN(Cc3ccc(OC)c(F)c3)CCO2)cc1` (centres undefined), 30.9% (inactive).
As for `Cc1ccccc1C1CC(N(C(=O)c2ccc(Br)cc2)C2CC2)C1` (centres undefined), the inhibition is 82.4% (active).
In the case of `O=C(O)c1cc2c(ccc3cc(Br)ccc32)oc1=O` it was 47.8% (inactive); in that of `Cc1cc(=O)[nH]c(-n2nc(C3CC3)cc2NC(=O)COc2ccc(Cl)cc2Cl)n1`, 100% (active).
To `Cc1cc(=O)[nH]c(-n2nc(C)cc2NC(=O)Cc2cccc3ccccc23)n1` belongs 102% (active); to `Cc1cc(C2=NNC(=NCc3ccc4c(c3)OCO4)SC2)c(C)n1Cc1ccco1`, -5.02% (inactive); to `Cc1ncsc1CCOC(=O)CC12CC3CC(CC(C3)C1)C2`, 103% (active).
In the case of `Cn1ncc2c(N3CCC(OCc4cccnc4)CC3)nc(C(C)(C)C)nc21` it was 85.9% (active); in that of `N#CC(=Cc1ccc(Cl)cc1)c1nc(C2CC2)cs1`, 20.5% (inactive); in that of `O=[N+]([O-])c1ccc(NN=C2CC3CC=CC23)c([N+](=O)[O-])c1` (centres undefined), 92% (active).
For the molecule `O=C(Nc1ccc(Cl)c(Cl)c1)Nc1ccc(I)cc1F`, the inhibition was -10.8% (inactive).
To `Cc1c(C#N)c2nc3ccccc3n2c(=O)/c1=C/Nc1ccc(F)cc1` belongs -33.8% (inactive).
In the case of `CC(C)NC(=O)Nc1cccc(C(=O)Nc2ccc(C(C)C)cc2)c1` it was 35.6% (inactive).
In the case of `NC(N)=NN=CC(Cl)=Cc1ccccc1` it was 85.8% (active); in that of `COc1ccc2nc(C(=O)NCC(C)c3ccccc3)ccc2c1` (centres undefined), 52.4% (active).
`O=C1C(=Cc2ccc(F)cc2)CSc2ccc(F)cc21`: the inhibition is 21.3% (inactive).
As for `CCOc1cc2c(cc1CNc1ccc(C#N)cn1)OC(C)C2` (centres undefined), the inhibition is 19.6% (inactive).
As to `O=C(Cc1cc(-c2ccc3c(c2)OCO3)on1)NCCC1=CCCCC1`, the inhibition is 41% (inactive).
To `COCC(C)Nc1ncnc2c1c(-c1ccccc1)cn2-c1ccc(OC)cc1` (centres undefined) belongs -15.1% (inactive).
In the case of `Cc1cc(=O)[nH]c(-n2nc(C)cc2NC(=O)c2cccc([N+](=O)[O-])c2)n1` it was 100% (active); in that of `CCSc1nc2c(c(C3CC=CCC3)c1C#N)CCC2` (centres undefined), 45.2% (inactive); in that of `CCCCc1ccc(NC(=O)CNc2ccccc2C(C)=O)cc1`, 90.7% (active).
As to `O=C(NC1CCS(=O)(=O)C1)c1ccc(Br)o1` (centres undefined), the inhibition is 10.7% (inactive).
For `COc1ccc(NC(=O)Nc2cccc(-c3ccc(N4CCCC4)nn3)c2)cc1`, the inhibition was 66.1% (active).
To `O=C(c1ccc(-c2ccccc2)cc1)C1CCCN(C(=O)c2ccc3nccnc3c2)C1` (centres undefined) belongs 18.2% (inactive); to `CN(Cc1cc(-c2ccncc2)no1)Cc1cc2ccccc2o1`, 23.3% (inactive).
In the case of `Cc1cc(C)c(NC(=O)c2cc(C)nc3c2cnn3C(C)C)c(C)c1` it was 59.8% (active).
To `O=C(NC(C1CC1)C1CC1)C1CC(c2ccc(Cl)s2)=NO1` (centres undefined) belongs -31.9% (inactive); to `CN(Cc1ccc(F)cc1)c1ccc(-c2nc(C3CC3)no2)cn1`, 27.2% (inactive); to `CC1CC1C(=O)Nc1ccccc1N1CCc2ccccc2C1` (centres undefined), 81.4% (active).
Consider `COc1cccc(-c2ccccc2NC(=O)C2CCN(CC3CCCCC3)CC2)c1`, for which the inhibition was 89.8% (active).
For the molecule `Cc1ccc(OCc2ccc(C(F)(F)F)cc2)c(CO)n1`, the inhibition is 59.9% (active).
Take `Cc1ccc(OCCN(C)Cc2nc(COc3ccccc3)no2)cc1`: the inhibition is 80% (active).
In the case of `COc1cc(CNc2ccc3nc(C)sc3c2)ccc1OC(F)F` it was 78.4% (active); in that of `COc1ccc(NC(=O)c2sc(=O)n(Cc3ccccc3)c2C)cc1`, 5.9% (inactive); in that of `N#Cc1cccc(OCCN2CCCc3cc(F)ccc32)c1`, 36.8% (inactive).
Regarding `N=C1C2=C3Sc4ccccc4N3CCCC2=NN1c1ccc(Cl)cc1`, the inhibition is 13.7% (inactive).
In the case of `O=c1nc(/C=C/c2cccc3ccccc23)cc(C(F)(F)F)[nH]1` it was -5.05% (inactive); in that of `Cc1csc(SCc2cc(=O)c(OC(=O)c3ccc(C)c(C)c3)co2)n1`, -15% (inactive).
In the case of `COC(=O)c1ccc(CN(Cc2ccc(C)s2)CC2CCCO2)o1` (centres undefined), the inhibition is 73.4% (active).
Regarding `Cc1ccc(OCc2cc(C(=O)N(C)Cc3csc(-c4ccccc4)n3)no2)cn1`, the inhibition is 73% (active).
Consider `CCN(CC)CCNc1nc(C23CC4CC(CC(C4)C2)C3)cs1`, for which the inhibition is 55.4% (active).
In the case of `O=C(NCc1ccccc1)c1cccc(OC2CCN(C3Cc4ccccc4C3)CC2)c1`, the inhibition is 82.7% (active).
With `CCCOc1ccc(Cn2c(=O)oc3ccc(C)cc32)cc1`, the inhibition was 67.2% (active).
To `COCCCNc1ccc2c(-c3ccccc3F)noc2n1` belongs 76.1% (active).
In the case of `O=C(NCCc1cccc(Cl)c1)N1CCc2ccccc2C1` it was 83.4% (active); in that of `Cc1nn2c(nc(NC3CCCC3)c3ccccc32)c1Cl`, 13.2% (inactive).
To `Cc1ccc(-c2nc(C)c(C(C)C)c(N3CCNCC3)n2)cc1` belongs 44% (inactive); to `Cc1occc1C(=O)Nc1cc(Cl)ccc1C(=O)O`, 62.5% (active).
With `CCOc1ccccc1OCCOc1ccccc1F`, the inhibition is 88.9% (active).
On to `Fc1ccccc1CN1CCCC2(CCN(C3CCN(CCc4ccccc4)CC3)C2)C1` (centres undefined), for which the inhibition is 13.5% (inactive).
In the case of `CC(=NNc1nc(C)cc(C)n1)c1cc2c(ccc3ccccc32)o1` it was 16.4% (inactive).
To `Cc1cn2nc(NC3CCCCCCC3)sc2n1` belongs -9.07% (inactive).
To `CCc1c(C)nc(-n2nc(C)cc2NC(=O)c2cccc([N+](=O)[O-])c2)[nH]c1=O` belongs 99.7% (active); to `O=C(C1c2ccccc2Oc2ccccc21)N(C(=O)N1CCCCC1)c1ccccc1`, 3.02% (inactive).
Take `C=C(C#N)C(O)c1ccc(-c2ccccc2)cc1` (centres undefined): the inhibition is 27.8% (inactive).
In the case of `CS(=O)(=O)c1ccc([C@@H](O)[C@@H](CO)NC(=O)C(Cl)Cl)cc1` it was 44.5% (inactive); in that of `COc1ccc(-c2csc(C(O)c3cccc(Cl)c3)n2)cn1` (centres undefined), 40.1% (inactive); in that of `S=c1nc[nH]c2nc[nH]c12`, 49.3% (inactive).
Take `Cc1oc(-c2ccc3ccccc3c2)nc1CN1CCN(C(=O)c2ccco2)CC1`: the inhibition is 78.8% (active).
In the case of `N#Cc1ccccc1Cn1nnc(-c2ccccc2)n1` it was -34.2% (inactive); in that of `N#CC(=Cc1ccc([N+](=O)[O-])o1)c1nc(C2CC2)cs1`, -16.5% (inactive).
In the case of `COC(=O)c1c(C)oc2ccc(OCC(=O)c3ccc(F)cc3)cc12`, the inhibition was 87.5% (active).
As for `O=c1c(-c2ccc(O)cc2)coc2cc(O)cc(O)c12`, the inhibition was 50.5% (active).
To `COc1cccc(OC)c1OCCCOc1ccc(C)cc1Br` belongs 87.8% (active); to `Cc1ccc(NC(=O)C(C)OC(=O)c2cccc(C)c2C)cc1` (centres undefined), 18.8% (inactive); to `CCOC(=O)c1ccc(C#Cc2ccc3c(c2)C(C)(C)CCS3)nc1`, 87.4% (active).
To `CCC(=O)Nc1sc2c(c1-c1nc3ccccc3s1)CCN(C)C2` belongs 30.1% (inactive).
In the case of `c1ccc(-c2nnc(CSc3nnc(-c4ccccc4)o3)o2)cc1`, the inhibition was 101% (active).
To `CCC(CC)C(NC[c-]1[c-][c-][c-][c-]1)c1ccccc1.[Fe].[c-]1[c-][c-][cH-][c-]1` (centres undefined) belongs 36.6% (inactive).
On to `Cc1c2ccccc2[nH]c2c1oc1cc(=O)ccc12`, for which the inhibition was 97.4% (active).
To `O=C(NCCNc1ncc(C(F)(F)F)cc1Cl)C1Cc2ccccc2S1` (centres undefined) belongs 46.4% (inactive); to `FC(F)(F)c1cccc(CSc2ncnc3ccccc23)c1`, 38.1% (inactive); to `Cc1cc(N2CCNCC2)nc(-c2cccc(C(F)(F)F)c2)n1`, 94.4% (active).
In the case of `Cc1ccccc1OCC(=O)N1CCN(c2ncnc3c2nnn3-c2cccc(F)c2)CC1` it was 67.9% (active); in that of `COCC1(NC(=O)Nc2nc(-c3ccccc3)ns2)CCCC1`, 5.18% (inactive).
As for `C=CCc1ccc(OCCCCn2cnc3ccccc32)c(OC)c1`, the inhibition is 61.1% (active).
To `CCNc1nc(C(=O)N2CC3CCCC3C2)cs1` (centres undefined) belongs 27.6% (inactive); to `Cc1ccc(COc2ccc3c(C4CC4)noc3n2)cc1F`, 94.2% (active); to `C(=C\c1ccccc1)/CNc1ccc2c(c1)OCCO2`, -42.5% (inactive).
In the case of `COc1cccc(CN(C)C(=O)c2cc3ccccc3o2)c1OC` it was 39.1% (inactive).

The record behind these values is PubChem BioAssay AID1259343 (VanderVen Lab, College of Veterinary Medicine, Cornell …, 2017).
